Screening data (PubChem)
A selection: hits, their analogues and other compounds. The true share with any hit is near 2.8%.
SNCA viab count: cell viability loss counter-screen. Potency, µM (top dose mostly 57.1 µM), hits mostly cytotoxic. AID 1671193. actives 0.12% (n = 150,000). HEK-293-SNCA-luc viability, GF-AFC fluorescence, 24 h; also: nearly all actives have a fitted effect of over 30% in size
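HEK-293-SNCA-luc cells (1500/well) plated 24 h, then exposed 24 h to a dilution series; GF-AFC added 30 min at 37C, fluorescence 405/540 nm; normalised to medium-only and DMSO wells, Hill fit.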
SNCA expr inh: SNCA gene expression inhibition; HEK-293 SNCA-luciferase knock-in, luminescence, 24 h; Potency, µM (doses to about 57.2 µM), hits mostly inhibitors; actives 0.17% (n = 140,000); also: nearly all actives have a fitted effect of over 45% in size
KDM5B inh: KDM5B demethylase inhibition; KDM5B demethylase, FDH-coupled NADH fluorescence (FDH is formaldehyde dehydrogenase); actives 2.6% (n = 220,000); Potency, µM (series often up to 57.7 µM), usual class: inhibitors; Q9UGL1; also: nearly all actives have a fitted effect of over 70% in size
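qHTS format, multiple compound concentrations. Buffer 50 mM HEPES pH 7.5/0.01% Tween-20; 200 nM KDM5BΔAP final; 10 min compound preincubation; substrate-mix levels 12.5 µM peptide, 25 µM α-KG, 0.25 mM NAD⁺; 30 min RT; ΔRFU.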
IP6K1 inhibitor: blocks human inositol hexakisphosphate kinase 1 | activity change, % (series mostly up to about 58 µM) | IP6K1 kinase, ADP-Glo luminescence, 2 h; hits give low values | actives 0.81% (n = 140,000); in the data active = activity change below about -25%
Target sequence (Q92551 whole entry, looked up): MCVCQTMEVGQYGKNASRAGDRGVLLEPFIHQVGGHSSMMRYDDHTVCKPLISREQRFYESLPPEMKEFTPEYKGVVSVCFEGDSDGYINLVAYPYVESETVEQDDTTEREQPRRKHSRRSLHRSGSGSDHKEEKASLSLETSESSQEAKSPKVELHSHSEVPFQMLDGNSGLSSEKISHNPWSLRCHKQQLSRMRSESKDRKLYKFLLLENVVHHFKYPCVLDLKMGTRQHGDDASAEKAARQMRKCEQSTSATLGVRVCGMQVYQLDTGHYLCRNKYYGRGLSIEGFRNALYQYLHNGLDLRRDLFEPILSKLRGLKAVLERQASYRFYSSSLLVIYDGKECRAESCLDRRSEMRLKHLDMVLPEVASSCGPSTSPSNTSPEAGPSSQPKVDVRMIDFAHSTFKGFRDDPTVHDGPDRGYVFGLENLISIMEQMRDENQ
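ADP-Glo luminescence measures ADP made by human IP6K1 during a 2 h RT reaction with ATP/IP6 (mix at 1.3 mM/130 uM); top library doses 57.5 and 19.1 uM final.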
Each line names hits and unclear results; the compound was inactive in the other large screens; ! = a repeat was not active. Unless noted, calls follow the shape of the dose curve; as a rule, active = well fitted curve in the direction sought with a large enough effect; inconclusive = small, poorly fitted or top-dose-only effect, or another doubt; inactive = no such curve, though single readings can be large; an effect the other way counts as inactive or inconclusive.

COC(=O)c1ccc(CNC(=O)Cn2c(Cl)nc3c2c(=O)n(C)c(=O)n3C)cc1	none (no result: SNCA viab count, SNCA expr inh, IP6K1 inhibitor)
O=C(c1cncs1)N1CCc2c(cc(-c3cccc(F)c3)c(=O)n2CCN2CCCCC2)C1	KDM5B inh 28.2µM
CCOC(=O)C(NC(=O)c1cc2ccccc2o1)C(=O)OCC	none (no result: SNCA viab count, SNCA expr inh, IP6K1 inhibitor)
Cn1ncc2c(C(=O)Nc3cccc(Cl)c3)cc(-c3cccc(C(F)(F)F)c3)nc21	none (no result: SNCA viab count, SNCA expr inh, KDM5B inh)
CCOc1ccc(-c2cc3c(=O)n(CCNC(=O)c4cccc(N(C)C)c4)ccn3n2)cc1	KDM5B inh 31.6µM
COCCn1ccc2c(C3=CCOCC3)nc(-c3cccc(C(N)=O)c3)cc21	SNCA viab count inconclusive, KDM5B inh 32µM
CC1(COc2ccc3[nH]ccc3c2)COc2ccc(C(=O)NCc3cccs3)cc2N1 (stereo not drawn)	SNCA expr inh inconclusive, KDM5B inh 40µM
Cc1nnn2c(C(=O)NCc3ccc(Cl)nc3)cccc12	KDM5B inh 35µM
O=C1NCc2ccccc2CC12CCCN2Cc1ccnc2ccccc12 (stereo not drawn)	SNCA expr inh inconclusive, KDM5B inh 50µM
O=[N+]([O-])c1ccc(-c2cc(-c3ccccc3)nc(-c3ccccc3)c2)cc1	none (no result: SNCA viab count, SNCA expr inh, IP6K1 inhibitor)
CCN(Cc1ccc(C(N)=O)cc1)Cc1cccs1	none (no result: SNCA viab count, SNCA expr inh, IP6K1 inhibitor)
CCc1noc(-c2cccn3c(CNC(=O)COc4ccc(F)cc4)nnc23)n1	KDM5B inh 22.4µM
Cc1cc(NC(=O)c2coc(Br)c2)no1	none (no result: SNCA viab count, SNCA expr inh, IP6K1 inhibitor)
Fc1ccc(-c2nc(-c3cccs3)c(-c3cccs3)[nH]2)cc1	KDM5B inh inconclusive
CC1CCCCC1NC(=O)c1ccc(C#N)cc1 (stereo not drawn)	none (no result: SNCA viab count, SNCA expr inh, IP6K1 inhibitor)
CC(OC(=O)c1ccc(O)cc1)C(=O)C12CC3CC(CC(C3)C1)C2 (stereo not drawn)	none (no result: SNCA viab count, SNCA expr inh, IP6K1 inhibitor)
O=C(O)c1ccnc(-c2ccnc(NCCN3CCCCC3=O)n2)c1	KDM5B inh 22.4µM
CCN(CC)CCNC(=O)c1ccc2nc(-c3ccccc3)c(-c3ccc(CN4CCC(n5c(=O)[nH]c6ccccc65)CC4)cc3)nc2c1	SNCA viab count 15µM!, SNCA expr inh inconclusive (no result: KDM5B inh)
COc1ccc(C(=O)N[C@@H]2CN(c3ncccn3)C[C@H]2CN(C)C)cn1	KDM5B inh inconclusive
Cn1cc(CC(=O)N2CCCc3ncc(C(=O)Nc4cccc(F)c4)cc32)c2ccccc21	SNCA viab count inconclusive, KDM5B inh 32µM
COc1cc(O)c2c(c1)C1OC1C[C@H](O)[C@H](O)C(=O)C=CC[C@H](C)OC2=O (stereo partly drawn)	SNCA viab count inconclusive (no result: KDM5B inh, IP6K1 inhibitor)
COc1cccc(C(=O)N2CCCC(Cc3nc(C4CCOCC4)no3)C2)c1 (stereo not drawn)	none
CCC(C)C(=O)Nc1c(C(=O)OC)n(CC2CCCO2)c2ncc(NC(C)CCO)cc12 (stereo not drawn)	KDM5B inh 6.3µM
Cn1nc(C2CCNC2)c2c(C(=O)N3CCC(F)CC3)cc(C3CC3)nc21 (stereo not drawn)	KDM5B inh 79.4µM
CC(C)n1cc2cc(C(=O)NCc3cccnc3)sc2c1	KDM5B inh 25.1µM
O=C(NCCN1CCCCC1)c1ccc(-c2nnc3ccc(NC(=O)C4CCC4)cn23)cc1	KDM5B inh 22µM
CS(=O)(=O)N1CCc2cc(C(=O)Nc3cccc(-c4nnc5n4CCCCC5)c3)ccc21	none (no result: SNCA viab count, SNCA expr inh, IP6K1 inhibitor)
Cc1nn(CCC(=O)Nc2cccc(F)c2)c(=O)c(C#N)c1C	none (no result: SNCA viab count, SNCA expr inh, IP6K1 inhibitor)
COc1ccccc1-c1cccc(CN2CCCC(C(=O)NCc3cccnc3)C2)c1 (stereo not drawn)	none (no result: KDM5B inh)
Cc1ccc(C)c(OCCSc2nc3ccccc3n2CC(=O)N2CCOCC2)c1	SNCA viab count inconclusive, SNCA expr inh inconclusive
Cc1cc(C)cc(NC(=S)N[C@H]2CO[C@H]3[C@@H]2OC[C@@H]3n2nnnc2Oc2cccc(N(C)C)c2)c1	SNCA expr inh inconclusive, KDM5B inh 25µM
C[S+](=O)([O-])N1CCC(Cn2ccc3c(N4CCOCC4)nc(-c4cccnc4)cc32)CC1	KDM5B inh inconclusive
COc1cc(-c2cccs2)cc2c1OCCN(C(=O)c1ccncc1C)C2	none
O=C(NC1CCCC1)N1CCN(c2ccc3nnc(C4CC4)n3n2)CC1	none (no result: SNCA viab count, SNCA expr inh, KDM5B inh)
Cc1ccccc1C(=O)NCc1nnc2c(-c3nc(C(C)C)no3)cccn12	KDM5B inh inconclusive
CCc1ccccc1NC(=O)c1cc2c(s1)CN(C(C)C)C2	KDM5B inh 7.1µM
O=C(N[C@H]1CCN2C(=O)c3cc(-c4ccc(Cl)cc4)ccc3NC(=O)[C@H]12)c1cccs1	KDM5B inh 32µM
O=C(CSc1nc2ccncc2[nH]1)Nc1ccccc1C(F)(F)F	none
N#Cc1nccnc1N1CCN(C2CCC3(CCNCC3)CC2)CC1	KDM5B inh 22µM
COc1cc(-c2ccnc3nc(C(C)C)nn23)cc(OC)c1OC	KDM5B inh inconclusive
Cc1cc(C)n(Cc2ccc(C(=O)NCC3Cn4cccc4CN3Cc3ccccc3)o2)n1 (stereo not drawn)	KDM5B inh 32µM
CC(=O)c1c(C)[nH]c(-c2csc(CC(=O)Nc3cccc(C)c3)n2)c1C	none (no result: SNCA viab count, SNCA expr inh, IP6K1 inhibitor)
COc1ccc(C(=O)N2CCc3c(nc4cc[nH]n4c3=O)C2)c(C)c1	KDM5B inh 28µM
O=C(NCC1CCCCC1)C1(CCO)CCN(c2ncccn2)C1 (stereo not drawn)	KDM5B inh 32µM
O=C(NCc1ccc(N2CCOCC2)cc1)c1cc2c(s1)CN(C1CC1)C2	KDM5B inh 11.2µM
CN(C(=O)c1ccc(I)cc1)C1CCCCC1	none (no result: SNCA viab count, SNCA expr inh, IP6K1 inhibitor)
Cc1cccc(C)c1-n1nnnc1C(C)(C)Nc1ccccc1	none (no result: SNCA viab count, SNCA expr inh, IP6K1 inhibitor)
c1c[nH]c(-c2nc3ccncc3[nH]2)c1	KDM5B inh 32µM
c1csc(-c2nc3ccncc3[nH]2)c1	KDM5B inh 32µM
C[S+](=O)([O-])c1cccc(-c2nccc3c(=O)cc(N4CCOCC4)oc23)c1	KDM5B inh 28µM
CCOc1ccc(S(=O)(=O)Nc2ccc3c(c2)CCCN3S(=O)(=O)c2ccc(C)cc2)cc1	none
O=C(NCCN1CCCC1)c1nnn2cc(-c3ccccc3)[nH]c(=O)c12	KDM5B inh 2.5µM
Cc1cc(Cl)ccc1NC(=O)COc1c(CO)cc(F)cc1CO	none (no result: SNCA viab count, SNCA expr inh, IP6K1 inhibitor)
Cn1c(Oc2ccc(-c3ccc(Br)cc3)cc2)c(C#N)c(=O)n(C)c1=O	none (no result: SNCA viab count, SNCA expr inh, IP6K1 inhibitor)
COC(=O)[C@@H]1Cc2ncn(Cc3ccc(Cl)cc3)c2CN1Cc1cccs1	KDM5B inh 28.2µM
Cc1ccccc1Nc1cnc2ccc(-c3cccc(CO)c3)nn12	none
CC1=C[C@@H](CN2CCN(c3ccccn3)CC2)[C@H](C(C)C)C[C@H]1Cc1nnc(-c2ccccc2)o1	SNCA viab count inconclusive, KDM5B inh 28µM
O=C(c1nc(-c2ccsc2)c2ccccn12)N1CCN(c2ncccn2)CC1	KDM5B inh 25µM
COc1ccc(N2C(=O)C3(CCCCC3)C2C(=O)NCCCN2CCCC2)cc1 (stereo not drawn)	none
Cc1ccc(C)c(-c2cc3c(=O)n(CCNC(=O)c4cccc(N(C)C)c4)ccn3n2)c1	SNCA viab count inconclusive, SNCA expr inh inconclusive, KDM5B inh 31.6µM
COc1ccc2[nH]c(C(=O)NCC(=O)N3CCCCCCNC(=O)CC3c3ccccc3)cc2c1 (stereo not drawn)	KDM5B inh 16µM
C[S+](=O)([O-])c1ccc(-c2cnc3[nH]cc(CC(=O)N4CCOCC4)c3c2)cc1	KDM5B inh inconclusive
Cc1nn(-c2ccccc2)c2c1C(C1CC1)N(CC1CN(C(=O)c3cccnc3)C1)C2=O (stereo not drawn)	none (no result: SNCA viab count, SNCA expr inh, KDM5B inh)
